The panel holds about 83,000 compounds, 20% with a hit somewhere; the sample as a whole holds those more often.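 The test compound was applied at a single concentration to cells in 96-well plates for 48 hours, and percent growth was recorded.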 Unmarked numbers belong to inactive results. Activity calls are given as the source filed them.
tested on: SN12C renal; experiment: NCI-60 one-dose screen, 48 h (100 = growth as untreated, 0 = no growth, -100 = all killed); settings: 10 µM unless noted
Procedure: Growth inhibition of the SN12C human tumor cell line is measured as a screen for anti-cancer activity. Cells are grown in 96 well plates and exposed to the test compound for 48 hours. Compounds are tested at a single concentration, which is 10^-5 M for most compounds. The reported endpoint is percent growth (GI% or GIPRCNT), where numbers from 0 - 100% represent growth inhibition, and numbers from -100% - 0 represent cell death. For example, a value of 40 represents 60% growth inhibition. A value of 0 means no net growth occurred over the course of the experiment. A value of -40 indicates 40% of cells at the beginning of the experiment died by the end of the experiment. A value of -100 means all cells are dead at the end of the experiment.
NCI-60 Human Tumor Cell Lines Screen was performed using the standard one-dose NCI protocol, which is described in more detail at https://dtp.cancer.gov/discovery_development/nci-60/default.htm.
Compounds with GIPRCNT values below 10 were considered active. Activity score was based on GIPRCNT using the following formula: […]
Score is 0 for GIPRCNT values of 100 or above, 50 for GIPRCNT values of 0, and 100 for GIPRCNT values of -100.

Q: How did the growth turn out when CO/N=C1\CCc2c(sc(NC(=O)c3cccc(C(F)(F)F)c3)c2C(N)=O)C1 was run?
A: The growth was 15.6%.

Q: With NS(=O)(=O)c1ccc(Nc2nc(SCC(=O)c3ccc(Cl)cc3)nc3ccccc23)cc1 as the compound, how does the growth read?
A: The growth was 88.1%.

Q: Which growth does the source give for Cc1ccccc1NC(=O)/C=C/c1ccc(OCCOc2ccc3c(C)cc(=O)oc3c2)cc1 here?
A: Its growth is 91.5%.

Q: How did the growth turn out when COc1ccc(C(=O)/C=C/c2ccc(OCc3ccc(Cl)cc3)c(OC)c2)cc1OC was run?
A: Its growth is 76.6%.

Q: COc1cc2nc(-c3ccc(C(F)(F)F)cc3)cc(OCCCNCC3CCCO3)c2cc1OC (stereo not given) was tested. Which growth did it give?
A: Its growth is 46.2%.

Q: How did the growth turn out when O=C(CSc1nccc(=O)[nH]1)Nc1ccc(-c2nc3ccccc3[nH]2)cc1 was run?
A: Its growth is 103%.

Q: How did the growth turn out when C/C(=N\NC(N)=O)c1c(O)sc(=O)[nH]c1=O was run?
A: The growth was 97.1%.

Q: With CC(C)(C)Nc1nc2c(OCCc3ccccc3)cccn2c1-c1ccc(O)cc1 as the compound, how does the growth read?
A: Its growth is 64.3%.

Q: With Cc1cccc(/C=C/c2nn3c(-c4ccco4)nnc3s2)c1 as the compound, how does the growth read?
A: Its growth is 94.8%.

Q: Which growth does the source give for N#Cc1nc(-c2ccccc2)oc1N1CC[C@@H](CO)C1 here?
A: Its growth is 98.1%.

Q: How did the growth turn out when O=C1NC(=C(Cl)Cl)/C(=N/S(=O)(=O)N2CCCCC2CC2(C(F)(F)F)N=N2)N1 (stereo not given) was run?
A: Its growth is 95.8%.

Q: CN(C)CCCOc1c2ccccc2nc2c1oc1ccc(Cl)cc12 was tested. Which growth did it give?
A: The growth was 12.4%.

Q: With Nc1nc(N)c2c(n1)NC(c1ccc(F)cc1)CC(c1ccc(Nc3nc(NCCO)nc(Nc4ccc(Cl)cc4)n3)cc1)=N2 (stereo not given) as the compound, how does the growth read?
A: Its growth is 59.9%.

Q: Which growth does the source give for c1ccc(CNc2ncnc3ccc(-c4cnc5[nH]ncc5c4)cc23)cc1 here?
A: The growth was 56.6%.

Q: With CC(=O)c1ccc(Nc2nc(SC(C)C)nc(-c3ccccc3)c2C#N)cc1 as the compound, how does the growth read?
A: Its growth is 97%.

Q: For O=C(N/N=C/c1ccc([N+](=O)[O-])o1)c1[nH]c2ccc(Br)cc2c1-c1ccccc1, which growth is on record?
A: The growth was 21.9%.

Q: Cc1ccc(CNS(=O)(=O)/N=C2\NC(=O)NC2=C(Cl)Cl)cc1 was tested. Which growth did it give?
A: The growth was 26.4%.

Q: For Clc1ccc2oc3c(OCCCn4ccnc4)c4ccccc4nc3c2c1, which growth is on record?
A: The growth was 56.3%.

Q: How did the growth turn out when CC(=O)Oc1ccccc1C(=O)Nc1cc(C(C)C)ccc1C was run?
A: The growth was 8.31% (active).

Q: Which growth does the source give for Cc1cc(C(=O)Nc2sc3c(c2C(N)=O)CCC(=O)C3)ccc1OCCN1CCCCC1 here?
A: Its growth is 92.5%.

Q: How did the growth turn out when CC(C)(C)Nc1nc2c(OCCc3ccccc3)cccn2c1-c1cccc(F)c1 was run?
A: Its growth is 6.27% (active).

Q: With O=C(Nc1nc2ccc(O)cc2s1)c1cccc(C(F)(F)F)c1 as the compound, how does the growth read?
A: Its growth is 68.9%.

Q: How did the growth turn out when Nc1c(C(=O)c2ccc(Br)cc2)oc2nc(-c3cnccn3)cc(-c3cccs3)c12 was run?
A: The growth was 97.9%.

Q: How did the growth turn out when COc1cc(N=Cc2sc(Nc3nccs3)nc2O)cc(OC)c1OC was run?
A: The growth was 94.7%.

Q: For Fc1ccc(-c2cc3nc(C(Cl)Cl)nc(-c4ccc(Cl)cc4)n3n2)cc1, which growth is on record?
A: The growth was 53.3%.

Q: Which growth does the source give for COc1ccc(N/N=C/c2c(-c3ccc(S(C)(=O)=O)cc3)nc3ccccn23)cc1 here?
A: The growth was 49.8%.

Q: How did the growth turn out when CN(C)CCCNc1c2ccc(Cl)cc2nc2c1oc1ccccc12 was run?
A: Its growth is 6.3% (active).

Q: Which growth does the source give for COc1ccc(/C=N/NC(=O)c2[nH]c3ccc(Br)cc3c2-c2ccccc2)o1 here?
A: Its growth is 43.3%.

Q: With N#Cc1nc(-c2ccccc2)oc1S(=O)(=O)N1CCCCC1 as the compound, how does the growth read?
A: Its growth is 62.5%.

Q: O=C(N/N=C/c1ccc(Cl)s1)c1[nH]c2ccc(Br)cc2c1-c1ccccc1 was tested. Which growth did it give?
A: Its growth is 50.4%.

Q: With CC(O)C(NC(=O)C1CCCN1C(=O)CNC(=O)C1CC(=O)NCC(=O)NC(Cc2c[nH]c3ccccc23)C(=O)NC(Cc2ccc(O)cc2)C(=O)NCC(=O)NC(CO)C(=O)NC(CCC(N)=O)C(=O)NC(Cc2c[nH]c3ccccc23)C(=O)N1)C(=O)NCC(=O)NC(CCC(N)=O)C(=O)NC(CCCNC(=N)N)C(=O)NC(CC(=O)O)C(=O)O (stereo not given) as the compound, how does the growth read?
A: Its growth is 101%.

Q: NS(=O)(=O)c1cccc(Nc2nc(SCC(=O)c3ccc(Cl)cc3)nc3ccccc23)c1 was tested. Which growth did it give?
A: The growth was 63.4%.

Q: Which growth does the source give for O=C(CCCN1C(=O)/C(=C/c2ccccc2F)SC1=S)N1CCOCC1 here?
A: Its growth is 87.6%.

Q: How did the growth turn out when N#Cc1c(-c2ccc(F)cc2)nc2c(C#N)c(Nc3ccccc3)nn2c1N was run?
A: Its growth is 97.7%.

Q: How did the growth turn out when Clc1ccc2oc3c(NCCCN4CCOCC4)c4ccccc4nc3c2c1 was run?
A: Its growth is 19.6%.

Q: Which growth does the source give for Cn1c(SCC(=O)Nc2ccc(-c3nc4ccc([N+](=O)[O-])cc4[nH]3)cc2)nc2ccccc2c1=O here?
A: Its growth is 91.1%.

Q: With CC(=O)Nc1cc(F)cc(-c2ccc3[nH]cc(-c4ccccc4)c3n2)c1 as the compound, how does the growth read?
A: The growth was 32.7%.

Q: For Nc1ncc(-c2ccc3ncnc(N4CCc5cc(F)c(Cl)cc54)c3c2)cc1CO, which growth is on record?
A: Its growth is 14.7%.

Q: With COc1ccc(C(=O)/C=C/c2ccc(Oc3nc(NCCO)nc(N4CCOCC4)n3)c(OC)c2)cc1 as the compound, how does the growth read?
A: Its growth is 86.2%.

Q: COC(=O)C(C)NS(=O)(=O)/N=C1\NC(=O)NC1=C(Cl)Cl (stereo not given) was tested. Which growth did it give?
A: Its growth is 98.7%.

— PubChem BioAssay (NCI)
